In PubChem BioAssay AID2314 (National Center for Advancing Translational Sciences (NCATS), 2010) one finds max response data, which are given here for 92 compounds.

About 37,000 (12%) of roughly 300,000 compounds were called active. The list comes from a sample in which actives are over-represented; it also holds similar structures and randomly drawn compounds. A number with no mark means an inactive call. Cut-off read from the data, not from the text of the source: active = max response mostly above about 13% (no sharp cut-off); inactive = mostly below about 14%.

A short description of this test: Cycloheximide Counterscreen for Small Molecule Inhibitors of Shiga Toxin. Note: read at 38.3 µM for the half of the compounds with a filed dose; 0% is about no effect. The note with it: cell reporter, cycloheximide protein synthesis inhibition counterscreen; hits give high values.
On to `COc1ccccc1-n1nnnc1S(=O)(=O)Cc1ccc(Cl)cc1`, for which the max response was 16.8% (active). For the compound `CC1(C)CC(N2CCN(C(c3ccccc3)c3ccccc3)CC2)=CC(=[N+]2CCCCC2)C1`, the max response was -1.68%. As for `O=C(CNCc1ccc(Cl)cc1)Nc1cccc(C(=O)O)c1`, the max response was -7.34%. As to `C#CCOCCOCCOCCNc1nc(N2CCN(C(=O)[C@H](CCC(=O)O)n3cc(C(N)CO)nn3)CC2)nc(N2CCN(C(=O)[C@H](CCCCN)n3cc(C(N)[C@H](C)CC)nn3)CC2)n1` (some centres not stated), the max response was -1.6%.

For `COc1cc(C(=O)OCC(=O)NC(C)CCc2ccccc2)cc(OC)c1OC` (configuration not stated), the max response is -8.18%. As for `Cc1ccc(-c2nnc(CN3CCN(C)CC3)o2)cc1`, the figure is 11.1%. Consider `CCCCCOc1ccc(/C=C/C(=O)NCCc2nc3ccccc3[nH]2)cc1OC`, for which the max response was 1.2%.

On to `CCN(CC(=O)NCc1cccs1)C(=O)c1ccccc1F`, for which the max response was -0.418%. On to `CC(C(=O)NC1CCCCC1)N1C(=O)c2cccc3cccc1c23` (configuration not stated), for which the max response is 11.1%. As for `Cc1cccc(-n2c(C)cc(/C=N/NC(N)=S)c2C)c1`, the max response was 9.86%. On to `COc1cc(SC)ccc1C(=O)N(Cc1ccccc1)c1ccccc1`, for which the max response is -0.326%. Turning to `COc1ccc(-c2csc(N3CCN(Cc4ccc5c(c4)OCO5)CC3)n2)cc1`, the max response was -4.44%. Turning to `c1ccc2c(CSCc3nc4ccccc4[nH]3)cccc2c1`, the max response was 13.2% (active). As for `CCN1CCN(c2cc3nc(C)n(Cc4ccccc4)c(=O)c3cc2NC(=O)c2ccccc2F)CC1`, the figure is -3.92%; as for `Clc1ccc(-c2ncc3ccccn23)c(Cl)c1`, -0.544%.

Turning to `Cc1nn(C)c(C)c1CN(C(=O)CCc1nnc(Cc2c[nH]c3ccccc23)o1)C(C)C`, the max response is -2.58%. For `Cc1cc(NC(=O)CN2CCC(O)(c3cccc(F)c3)CC2)no1`, the max response is 4.43%.

Take `Cc1cccc(N(Cc2ccccc2)C(=O)c2ccccc2F)c1`: the max response is 13.7%. As for `c1c2c(cc3sc(N4CCCCC4)nc13)OCCO2`, the figure is 25.6% (active); as for `Cc1onc(NC(=O)c2ccc([N+](=O)[O-])o2)c1Br`, 60.9% (active); as for `CC(C(=O)Nc1ccc(F)c(F)c1F)N1CCCCCC1` (configuration not stated), -2.23%. Regarding `Cc1ccc(NC(=O)Nc2cc(-c3ccccc3)nn2C)cc1Cl`, the max response is 1.12%.

Consider `CCCc1nnc(NC(=O)CCC(=O)N2CCN(S(=O)(=O)c3ccc(OC)cc3)CC2)s1`, for which the max response was -3.02%. In the case of `Cc1noc(C)c1CSCC(=O)N(CCC(C)C)c1c(N)n(Cc2ccccc2)c(=O)[nH]c1=O`, the max response was -1.36%. Regarding `O=S(=O)(c1ccccc1)N1CN(Cc2ccc(F)cc2)c2nc3ccccc3nc21`, the max response was 19.8% (active). In the case of `CCCS(=O)(=O)N1CCC(CCOc2ccccc2)(C(=O)OCC)CC1`, the max response was -1.66%.

On to `O=C(NCCN1CCOCC1)c1c(F)c(F)c(F)c(F)c1F`, for which the max response is -3.15%.

Take `O=C(Nc1ccc([N+](=O)[O-])cc1)C1CC12CCC2` (configuration not stated): the max response is 21.8% (active). Regarding `CSc1ccccc1-c1nnc(-c2ccc(Cl)cc2)o1`, the max response is 29% (active). On to `CCCCCC(=O)Nc1ccc(-c2cn3cccnc3n2)cc1`, for which the max response is 25.3% (active). For the compound `CCCCCCOC(=O)NCC(O)c1ccccc1` (configuration not stated), the max response is 29.3% (active). On to `CC(C)[C@H](NC(=O)N1CCn2c1nc1ccccc12)C(=O)NCc1ccc2c(c1)OCO2`, for which the max response is 7.58%. As to `COc1ccc(CC(NC(C)=O)C(=O)NC2CCN(C(=O)c3ccc(Cl)cc3)CC2)cc1` (configuration not stated), the max response was -8.8%. As to `O=C(Nc1ccccc1C(=O)NCC1CCCO1)c1ccccc1F` (configuration not stated), the max response was 14.1%. As for `CCC(=O)Nc1cccc(NC(=O)CSc2nnnn2C2CCCC2)c1`, the figure is 3.23%. Turning to `NS(=O)(=O)c1ccc(NC(=S)Nc2ccc(Br)c(Cl)c2)cc1`, the max response is -1.56%. With `COc1ccc(OC)c(C(C)NC(=S)Nc2ccc(S(=O)(=O)Nc3ncccn3)cc2)c1` (configuration not stated), the max response is -0.745%. In the case of `Fc1ccc2nc(-c3ccccc3)nc(SCc3nnc(-c4ccccc4)o3)c2c1` it was -4.64%. `O=c1c2c3c(sc2n(CCN2CCCC2)c(=O)n1Cc1ccccc1)CCCCC3`: the max response was -3.62%.

For `CCc1ccc(C2C(C#N)=C(N)N(N3CCOCC3)C3=C2C(=O)CC(C)(C)C3)s1` (configuration not stated), the max response is -4.64%. As for `N[C@@H](Cc1ccccc1)C(=O)N1CCC(C(=O)NCC(=O)Nc2ccc(F)cc2)CC1`, the max response was 10.8%. Regarding `CC(C)(C)C(=O)c1cnc(Nc2ccccc2)s1`, the max response is 44.2% (active). For `C=C(C)C1CC=C(C)/C(=N\NC(=O)CNc2ccccc2OC)C1` (configuration not stated), the max response is -1.85%. On to `O=C1CCCc2nn(-c3ccccc3)nc21`, for which the max response was 31.9% (active). For `Cc1ccc(NC(=O)c2oc(=O)c3ccccc3c2-c2ccccc2)c(C)c1`, the max response was -5.99%. Turning to `O=C(C[n+]1cc(Br)cc2ccccc21)c1ccc(F)cc1`, the max response was 3.72%.

Turning to `Cc1ccc(NS(=O)(=O)c2c(C)[nH]c(C)c2C(=O)N2CCCCC2)c(C)c1`, the max response is 18%. In the case of `O=C(c1ccccc1)N1CCN(C(=O)N2CCCCC2)CC1`, the max response is -3.32%.

As to `O=S(=O)(c1ccccc1)N(Cc1cccc(F)c1)c1ccccc1`, the max response was -0.496%.

In the case of `CN(CC(=O)Nc1c(Cl)cccc1Cl)C(=O)CNC(=O)C1CCCCC1`, the max response was 5.73%. As for `COc1ccc(N2CCC(CNC(=S)Nc3c(C)cccc3C)C2)cc1` (configuration not stated), the figure is -1.13%; as for `Cc1cc(NC(=O)CN2CCCCC2C)nc2c1c(=O)oc1ccccc12` (configuration not stated), 0.268%; as for `COc1ccc(C(CNC(=O)c2ccc(S(=O)(=O)Nc3ccccc3F)cc2)N(C)C)cc1` (configuration not stated), -6%. As for `CCn1c(SCC(=O)Nc2nc3ccc(OC)cc3s2)nnc1-c1ccoc1C`, the figure is 23.1% (active); as for `O=C(CSc1ncnc2c1oc1ccccc12)NC1CCCC1`, 13.3% (active); as for `CN(c1ccc(OCC(=O)OCC(=O)Nc2cccc([N+](=O)[O-])c2)cc1)S(=O)(=O)c1ccc(F)cc1`, 5.41%. As for `O=C(COCc1cc(-c2ccc3c(c2)OCO3)on1)N1CCN(c2cccc(Cl)c2)CC1`, the max response was -2.82%. On to `O=c1ccc2cc(S(=O)(=O)NCCCc3ccccc3)ccc2[nH]1`, for which the max response is 0.781%.

Regarding `O=C(Oc1cccc(C(=S)N2CCOCC2)c1)c1cccc(Cl)c1`, the max response is -0.347%.

As to `Cc1noc(C)c1COC(=O)c1cc2ccccc2cc1O`, the max response is -1.04%. For `CCCCC(=O)Nc1ccc(C(=O)NCCCn2ccnc2)cc1`, the max response was 3.08%. `Cc1ccc(S(=O)(=O)NCCSC(C)(C)C)cc1`: the max response was 1.94%. Regarding `Cc1ccc(-n2c(C)nnc2SCC(=O)NC2CC2)cc1`, the max response is 1.87%. Turning to `CCN(CC)P(=O)(Nc1ccc(SC(F)F)cc1)c1ccc(N(C)C)cc1NC(=O)c1ccco1` (configuration not stated), the max response is 11.5%. As for `COc1cccc(C(=O)Nc2nnc(S(=O)(=O)N(C)c3ccccc3)s2)c1`, the figure is -2.81%; as for `O=C(CN1CCN(c2ccccn2)CC1)NCc1cccs1`, -3.83%; as for `COc1cccc(OC)c1OCCN1CCN(C(=O)c2ccco2)CC1`, -3.58%. As for `Cc1cccc(NC(=O)COC(=O)CCc2ccccc2)c1C`, the figure is -2.64%. On to `CCc1nn(CCCC(=O)NC(C)c2ccccc2)c(=O)c2cc3occc3n12` (configuration not stated), for which the max response is 10.1%. With `N=c1oc2ccccc2cc1C(=O)NCc1ccccc1`, the max response is 41.3% (active).

As for `O=C(CNC(=O)c1ccc(Br)o1)Nc1ccccc1`, the max response is -2.14%. Consider `C=CCN(c1ccccc1C(=O)NCC(=O)OCC)S(=O)(=O)c1ccc(C)cc1`, for which the max response is -3.9%. `CCCN1C2CCCC1CC(NC(=O)c1cccc(OC)c1)C2` (configuration not stated): the max response is 0.249%. For the compound `O=C(CCCN1C(=O)/C(=C/c2cccs2)SC1=S)Nc1ccc(O)cc1`, the max response was 8.82%. As to `CCc1ccc(NC(=O)N2CCc3ccccc3C2)cc1`, the max response is 49.7% (active).

For the compound `CC(NC(=S)NNS(=O)(=O)c1ccc(C(C)(C)C)cc1)c1ccccc1` (configuration not stated), the max response is -3.09%. For `Cc1ccc(Cl)c(OCC(=O)N2CCc3ccccc3C2)c1`, the max response is 30% (active). For `Cc1c(Cl)cccc1NC(=O)Nc1ccc(C(=O)N2CCCC2)cc1`, the max response was -1.9%. In the case of `Cc1nnsc1C(=O)N/N=C/c1ccccc1Cl`, the max response is -0.513%.

In the case of `O=C(CN1C(=O)CSC1=O)N1CCCC(Nc2ccc(F)cc2)C1` (configuration not stated), the max response was -1.37%.

For `Cc1cc(OC(=O)c2c(Cl)cccc2Cl)nc(C)n1`, the max response was -0.567%.

Take `Cc1ccc(C(=O)N2CC(=O)Nc3ccc(F)cc3C2c2ccc(F)cc2)cc1` (configuration not stated): the max response was -2.84%. As for `Cc1cccc(CN2CCC(CNC(=O)Nc3ccc(F)c(Cl)c3)CC2)c1`, the figure is 0.642%; as for `COc1cc2nc(Cl)nc(NCCO)c2cc1OC`, -1.72%.

As for `Cc1ccc(CN2CCN(c3ncccn3)CC2)c(C)c1`, the max response was 1.42%. As to `Cn1c(CCN2CCCC2)nc2cc(NS(=O)(=O)c3ccccc3)ccc21`, the max response is 9.99%. `Cc1ccccc1Nc1nc(N)nc(CSc2ccccc2)n1`: the max response is 67% (active). Turning to `O=C(N/N=C/c1cc2c(cc1Br)OCO2)C1COc2ccccc2O1` (configuration not stated), the max response was 52.6% (active). Consider `COc1cc2c(C(=O)N3CCN(C)CC3)c(CSc3ccccc3)n(C)c2cc1Br`, for which the max response is -3.14%. On to `O=C(Nc1ccccc1F)c1cc(S(=O)(=O)N2CCCCC2)cs1`, for which the max response is 13.9% (active). Take `COC(=O)c1cc(S(=O)(=O)Nc2ccc(C)c(F)c2)c[nH]1`: the max response is 1.38%. `COc1ccccc1N1CCN(C(=O)CCS(=O)(=O)c2ccc3c(c2)NC(=O)C(C)S3)CC1` (configuration not stated): the max response is 18.6%.
